# Source: PubChem BioAssay (National Center for Advancing Translational Sciences (NCATS))
# A selection: hits, their analogues and other compounds. The true share with any hit is near 19%.
# ELG1 DNA repair – ELG1-dependent DNA repair inhibition | HEK293T ELG1-luciferase reporter, luminescence, 16 h; DNA damage induced by 5-fluorouridine | Potency, µM (series often up to 46.1 µM), most hits filed as inhibitors | 2.3% of 330,000 active; also: nearly all actives have a fitted effect of over 55% in size
#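 HEK293T cells expressing luciferase-tagged ELG1 (2,000/well) received 5-Fluorouridine plus compound or DMSO for 16 hr at 37 °C. Luciferase was read by ONE-Glo luminescence after 30 min at room temperature.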
# IL-1B inflam inh – inhibitors of inflammasome signaling (IL-1 beta secretion). THP-1 LPS/ATP IL-1B secretion, AlphaLISA, 16 h; hits give low values. activity change, % at 57.5 µM. 4.7% of 360,000 active. AID 743279; in the data active = activity change below about -50%; inconclusive = mostly about -30% to -49%
#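 THP-1 cells pretreated 1 hr with compounds (up to 57.5 uM final), then stimulated with LPS (250 ng/mL final) plus ATP (1.25 mM final); secreted IL-1B measured by AlphaLISA after 16 hr, decreased signal indicating inhibition.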
# DT40 TDP1 no CPT – qHTS for Inhibitors of human tyrosyl-DNA phosphodiesterase 1 (TDP1): qHTS in cells in absence of CPT; DT40 Tdp1-/- hTDP1 cells, no CPT, ATP luminescence, 48 h; Potency, µM (highest dose often 46.2 µM), most hits filed as inhibitors; 15% of 420,000 active; AID 686978, 2013; also: nearly all actives have a fitted effect of over 55% in size
#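 Growth of hTDP1-complemented DT40 Tdp1-knockout cells is measured by ATP luminescence after at least 48 hr compound exposure at 37 °C, with DMSO substituting for the 20 nM CPT used in the parallel screen.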
# HT1080 IDH1KD tx – toxicity to HT-1080 IDH1 knockdown cells (counter line); Potency, µM (titrated, usually from 46.1 µM), actives largely listed as cytotoxic; 2% of 360,000 active; AID 686971; HT-1080 IDH1 knockdown viability, ATP luminescence, 48 h
#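 After a 2 h attachment period, IDH1KD HT-1080 cells took pin-transferred compound for 48 h at 37 °C; ATP-based luminescence after 10 min room-temperature reagent incubation reported viability.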
# TDP1 cell CPT – growth inhibition of DT40 Tdp1-/-;hTDP1 cells with camptothecin (screen for TDP1 inhibitors). Potency, µM (series often up to 46.2 µM), actives largely listed as inhibitors. 12% of 420,000 active. chicken DT40 Tdp1-/-;hTDP1 cells + 20 nM CPT, ATP luminescence, 48 h; also: nearly all actives have a fitted effect of over 55% in size
#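 Chicken DT40 Tdp1-/- cells stably complemented with human TDP1 were seeded at 400 cells/well in medium containing 20 nM camptothecin, exposed to pin-transferred compounds, and grown at 37 °C for at least 48 hr. Viability was read as ATP luminescence.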
# HT1080-NT tox – kills 2HG-producing HT-1080-NT fibrosarcoma cells; HT-1080-NT fibrosarcoma viability, CellTiter-Glo ATP luminescence, 48 h; Potency, µM (series often up to 46.1 µM), usual class: cytotoxic; 1.6% of 360,000 active;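 also: NT is the 2HG producing partner of a matched IDH1 knockdown line; nearly all actives have a fitted effect of over 55% in size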
#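 Compounds were tested in concentration-response format on HT-1080-NT cells for 48 hours at 37 degrees C. Cell viability came from CellTiter-Glo luminescence; curves were classified by r2, response magnitude and activity.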
# Hits are given with their value; – = inactive; ? = inconclusive; · = no result shown; ! = a repeat was not active. Unless noted, calls follow the shape of the dose curve; as a rule, active = well fitted curve in the direction sought with a large enough effect; inconclusive = small, poorly fitted or top-dose-only effect, or another doubt; inactive = no such curve, though single readings can be large; an effect the other way counts as inactive or inconclusive.
SMILES,ELG1 DNA repair,IL-1B inflam inh,DT40 TDP1 no CPT,HT1080 IDH1KD tx,TDP1 cell CPT,HT1080-NT tox
COC(=O)[C@]1(C)N[C@H](CN(C)C(=O)Nc2ccc(C)cc2)[C@@H]2C(=O)N(C)C(=O)[C@@H]21,?,–,–,–,–,–
Cc1cc(/C=C(\C#N)C(=O)Nc2ccccc2)c(C)n1-c1ccc(C(=O)O)cc1,–,?,–,–,–,–
O=C(CN1C(=O)c2cccnc2Oc2ccc(Cl)cc21)Nc1cccc(C(F)(F)F)c1,·,·,18µM,·,?,·
COc1ccc(CC(=O)N2CCC(Nc3nc4ccccc4n3Cc3ccc(F)cc3)CC2)cc1,21µM,?,?,?,?,?
Cc1nnc(NC(=O)CCC(=O)N2CCN(CCOc3cccc4ccccc34)CC2)s1,–,–,23.1µM,–,?,–
O=C(Nc1ccncc1)Nc1ccncc1,?,–,?,–,–,–
C=C1CCC[C@]2(C)C[C@H]3OC(=O)C(CNCCN(CC)CC)[C@H]3CC12 (stereo partly specified),–,-96,16µM,?,?,–
COc1ccc(NC(=O)C2=C(C)Nc3nc(SCc4ccc(C)cc4C)nn3C2c2cccc(OC)c2OC)cc1 (stereo unspecified),·,·,–,·,–,·
O=C(N/N=C/c1ccc(Cl)cc1)c1cc(-c2cccnc2)nc2ccccc12,?,–,7.31µM,?,?,?
CCn1c(SCC(=O)Nc2ccc3c(c2)OCO3)nc2ccccc21,?,–,–,–,–,–
COc1ccc(NC(=O)c2nc3nc(C)cc(C(F)F)n3n2)c(C)c1,·,·,–,·,–,·
Clc1ccc2c(c1)C(N1CCNCC1)=Nc1ccccc1O2,–,–,7.3µM!,–,15µM!,–
S=C1NC2(CCCCC2)NN1c1ccccc1,?,–,?,?,–,?
CNC(=O)C1CCC(Cn2c(=O)c3sccc3n(CC(=O)NCc3cccc(OC)c3)c2=O)CC1 (stereo unspecified),·,·,–,·,–,·
CC(C)(C)c1ccc(-n2ncc3c2CCCC3NC(=O)CN2CCOC2=O)cc1 (stereo unspecified),–,–,16µM,–,18µM,–
Cc1nn(CC(=O)Nc2ccccn2)c(C)c1Br,–,–,?,–,8.2µM,–
O=C(C[C@@H]1C[C@@H]2c3cc(NC(=O)C4CCOCC4)ccc3O[C@@H]2[C@H](CO)O1)NCc1ccccn1,·,–,–,–,–,–
O=C(CNC(c1ccccc1)c1ccccc1)Nc1cc([N+](=O)[O-])ccc1Cl,–,–,16µM,–,21µM,–
CCCc1nc(SCC(=O)c2ccc(OC)cc2)c2ccccc2n1,?,-90,?,–,?,–
COc1ccc(CN(CC(=O)NC2CCCC2)C(=O)c2ccc(-c3ccccc3)[nH]2)cc1,?,-68,?,–,–,?
COc1ccccc1NC(=S)NC1CCCC1,·,–,–,–,–,–
COc1ccc(S(=O)(=O)n2nc(OCc3cccs3)cc2N)cc1,–,–,–,–,?,–
O=C(c1ccc([N+](=O)[O-])s1)N1CCCc2ccccc21,?,?,?,?,?,–
Cc1cc2nc(-c3ccc(Br)cc3)cc(C(F)(F)F)n2n1,·,·,–,·,–,·
CCc1nc(Cl)c(C#N)c2c1CCCC2,13µM,–,?,–,?,–
SMILES,ELG1 DNA repair,IL-1B inflam inh,DT40 TDP1 no CPT,HT1080 IDH1KD tx,TDP1 cell CPT,HT1080-NT tox
COC(=O)Cn1c(CN2CCc3ccccc3C2)nc2c1c(=O)n(C)c(=O)n2C,–,–,21µM,–,13µM,–
CCNCc1ccc(OCc2ccccc2F)c(OC)c1,?,–,?,–,–,–
Nc1ccc(N=Nc2ccc(O)cc2)c(N)n1,·,–,15µM,–,21µM,–
CCc1ccccc1NC(=O)C1=CC(c2ccc(OC)c(OC)c2)=NS(=O)(=O)N1C,–,–,–,–,–,–
COc1ccc(/C=N/NC(=S)Nc2ccccc2[N+](=O)[O-])cc1O,?,–,4.6µM,?,6.5µM,–
Nn1c(SCC(=O)Nc2cccc(Br)c2)nnc1C1CC1,?,–,–,–,–,–
CCOC(=O)Cn1c(=O)c2c(nc(Br)n2Cc2ccccc2Cl)n(C)c1=O,?,–,23µM,–,18µM,–
COc1ccc(NC(=O)COCc2cc(-c3ccco3)on2)cc1Cl,·,·,–,·,?,·
O=C(OCc1ccccc1)N1C=CC2CC1c1c(Cl)cccc12 (stereo unspecified),·,–,?,–,?,–
CC(C)N(C#N)c1nc(N2CCOCC2)nc(N2CCOCC2)n1,–,?,10.3µM,–,20.6µM,–
COc1ccc(C(=O)c2ccc(OC)c(Br)c2)cc1Br,–,–,21µM,–,18µM,–
Cc1ccc(Cn2c(O)c(N=O)c3ccccc32)cc1,–,-88,–,–,–,–
CCN(C(=O)COC(=O)c1ccccc1Nc1ccccc1)c1c(N)n(Cc2ccccc2)c(=O)[nH]c1=O,·,-50,?,–,?,–
